# Shown are actives, neighbours in structure and some others; about 5.7% of the full set was active somewhere.
# ATXN viability: reduces viability in counter-screen for ATXN expression inhibitors; S2 cells (HEK-293 line with an ATXN2-luciferase reporter) viability, CellTiter-Fluor protease fluorescence, 24 h; Potency, µM (titrated, usually from 56.7 µM), actives largely listed as cytotoxic; actives 0.49% (n = 400,000); further: nearly all actives have a fitted effect of over 40% in size
# IL-1B inflam inh: blocks inflammasome-driven IL-1 beta release; activity change, % at 57.5 µM; AID 743279; actives 4.7% (n = 360,000); THP-1 LPS/ATP IL-1B secretion, AlphaLISA, 16 h; hits give low values; in the data active means activity change below about -50%; inconclusive means mostly about -30% to -49%
#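 Secreted IL-1B measured by AlphaLISA bead assay after 16 h compound exposure of THP-1 cells; compounds (final up to 57.5 uM) added 1 h before LPS (250 ng/mL) and ATP (1.25 mM) stimulation; lower signal means less secretion.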
# ATXN2 expr inh: inhibitors of ATXN2 expression; actives 0.72% (n = 360,000); HEK-293 ATXN2-luciferase reporter, luminescence, 24 h; Potency, µM (top dose mostly 57 µM), actives largely listed as inhibitors; further: nearly all actives have a fitted effect of over 55% in size
#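 ATXN2-luciferase reporter cells (luciferase flanked by upstream and downstream ATXN2 gene portions) were treated 24 h at 37 °C with compounds at up to 57 uM. SteadyGlo luminescence gave expression; GF-AFC fluorescence gave viability.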
# HepG2 viability: counter-screen for TGF-b inhibitors: cytotoxicity in HepG2 cells. AID 588856. Potency, µM (titrated, usually from 46.1 µM), usual class: cytotoxic. actives 0.76% (n = 410,000). HepG2 CAGA-GFP viability, ATP luminescence, 18 h
#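 CellTiter-Glo luminescence gave cytotoxicity after 18 hours at 37 degrees C. The cells were HepG2 CAGA-GFP in 1% FBS DMEM, stimulated with 500 pg/mL TGF-beta after compound addition. %Activity was normalised to no-cell wells (complete cell-killing) and DMSO (no toxicity), and curves were fitted and classified.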
# TGFb inhibitor: inhibitors of TGF-b signaling; actives 1.2% (n = 410,000); HepG2 CAGA-GFP TGF-b/SMAD3 reporter, GFP fluorescence, 18 h; TGF-beta stimulated, 500 pg/mL final; Potency, µM (highest dose often 46.1 µM), hits mostly inhibitors; further: nearly all actives have a fitted effect of over 65% in size
#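 Smad-responsive CAGA-GFP expression was quantified in HEPG2 cells exposed to compounds and 500 pg/mL final TGF-beta for 18 h at 37 degrees C; unstimulated wells defined full inhibition.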
# Numbers stand for hits; – = inactive; ? = inconclusive; · = no result shown. Unless noted, the call rests on the fitted dose curve; in most records, active means well fitted curve in the direction sought with a large enough effect; inconclusive means small, poorly fitted or top-dose-only effect, or another doubt; inactive means no such curve, though single readings can be large; an effect the other way counts as inactive or inconclusive.
SMILES,ATXN viability,IL-1B inflam inh,ATXN2 expr inh,HepG2 viability,TGFb inhibitor
Cc1c(C(=O)NCc2ccccc2)oc2ccc(S(=O)(=O)N3CCC4(CC3)OCCO4)cc12,–,–,–,–,–
COc1cccc(C(=O)NC2CC3CCCC(C2)N3CC(=O)Nc2ccccc2C(F)(F)F)c1 (stereo not drawn),?,–,?,–,?
C[N+]1(CC(=O)c2ccc(Oc3ccccc3)cc2)CCOCC1,·,·,·,–,–
COCCNC(=O)c1c(N)n(CCC2=CCCCC2)c2nc3ccccc3nc12,·,-72,–,–,?
COc1ccc(NC(=O)c2cccc(-c3ccc(O)cc3)c2)cn1,?,-74.4,–,–,–
COc1cc(/C=N/NC(=O)c2cccc([N+](=O)[O-])c2)ccc1OCc1ccccc1,–,–,–,–,–
Cc1ccccc1CSc1nnc(-c2cccs2)n1Cc1ccco1,–,–,–,–,?
CC1(C)COC(/C=C/c2ccc([N+](=O)[O-])cc2)=N1,?,-102.2,–,–,?
CN(C)S(=O)(=O)Oc1cccc(C(=O)Nc2ccc(Cl)c(Cl)c2)c1,?,-88.3,–,–,?
Cc1ccc(C(=O)NCCC2=CCCCC2)cc1S(=O)(=O)N1CCCCC1,–,-58,–,–,?
Cc1ccc2scc(N3CCc4ccccc4C3)c(=O)c2c1,–,·,–,–,–
O=C(c1ccc(NS(=O)(=O)c2ccccc2)cc1)N1CCCC1,–,–,–,–,–
CC1CN(C(=O)N2CCC(C(=O)NC3CCCCCC3)CC2)c2cc(Cl)ccc2O1 (stereo not drawn),·,·,·,–,?
Cn1c(-[n+]2c(-c3ccccc3)cc(-c3ccccc3)cc2-c2ccccc2)nc2c([N+](=O)[O-])cccc21,–,-62,?,–,?
CCOc1ccccc1OCC(=O)Nc1nc2ccccc2[nH]1,–,–,–,–,–
COc1ccc(S(=O)(=O)N(CC(=O)NC(C)c2ccccc2)c2ccc(C)cc2)cc1OC (stereo not drawn),22µM,·,?,22µM,?
O=C(Nc1ccc(S(=O)(=O)Nc2ccccc2)cc1)C1COc2ccccc2O1 (stereo not drawn),–,-69,–,–,13µM
Clc1ccc2oc(-c3ccccc3)cc(=NCCCN3CCOCC3)c2c1,·,-91,–,–,?
COc1ccc(CNc2ncnc3nc[nH]c23)cc1,·,·,·,–,–
Cc1ccc(-c2csc(NC(=O)Cc3ccc(F)cc3)n2)o1,–,-65,–,–,?
CC1=C(C(N)=O)C(c2ccccc2)n2nc(-c3ccncc3)nc2N1 (stereo not drawn),–,–,–,–,–
Cc1ccc(-n2cc(CNCCc3ncc(C)[nH]3)c(-c3ccc(F)cc3)n2)cc1,?,-82,25µM,–,?
Clc1ccc(SCc2csc(N3CCOCC3)n2)cc1,·,–,–,–,?
O=C(CN1C(=O)COc2ccc(S(=O)(=O)Nc3ccccc3)cc21)NCc1ccccc1Cl,?,·,–,–,–
CC(=O)OCC1=C(C(=O)O)N2C(=O)C(NC(=O)c3ccc(F)cc3)C2SC1 (stereo not drawn),14µM,–,·,–,–
SMILES,ATXN viability,IL-1B inflam inh,ATXN2 expr inh,HepG2 viability,TGFb inhibitor
O=C(O)[C@@H](c1ccc(OCc2ccc3ccccc3n2)cc1)C1CCCC1,·,·,–,·,·
Cc1[nH][nH]c(=O)c1C(c1ccc(O)c([N+](=O)[O-])c1)c1c(C)[nH][nH]c1=O,?,–,–,–,–
Cc1cc2c(c(/C=C/C(=O)c3ccccc3)c1)OC1(C=C2)Oc2ccccc2C(=O)N1C (stereo not drawn),?,-104,?,–,?
CCOC(=O)C1CN(S(=O)(=O)c2ccc(OC)cc2)c2cc(CC(=O)OC)ccc2O1 (stereo not drawn),–,–,–,–,–
CCN1CCN(c2cc(C)c3cc(NC(=O)/C=C/c4ccc(OCCC(C)C)cc4)ccc3n2)CC1,·,·,·,–,–
Cc1nc(Nc2ccccc2)sc1C(=O)Nc1ccccc1,–,-65,–,–,–
COc1cc(OC)c(OC)cc1/C=C1/Cc2ccccc2C1=O,–,–,·,–,–
Cc1cccc(-n2c(C)cc(C=C3C(=O)c4ccccc4C3=O)c2C)c1,–,-58,–,–,–
CCc1ccc(S(=O)(=O)c2nnn3c2nc(N(CC)Cc2ccccc2)c2cc(Cl)ccc23)cc1,–,·,–,–,–
CCOCCCn1c(C)nc2c[n+](CC(=O)c3ccc4ccccc4c3)cc(Br)c21,–,-58,–,–,–
O=C(COc1ccccc1-c1ccccc1)NCc1ccco1,–,-51,–,–,–
O=C(Nc1ccccc1)c1ccc(CN2CCC(Cc3ccccc3)CC2)cc1,–,–,–,–,–
O=C1C(Cl)=C(N2CCCCC2)C(=O)C(Cl)=C1c1cnc(N2CCCCC2)s1,?,-71,?,–,–
CC(C)Oc1ccc(CNC(=O)c2ccc(CN3CC(=O)N4CCCCC4C3=O)cc2)cc1 (stereo not drawn),–,·,–,–,–
COc1ccc(/C=C/C(=O)c2c(C)nc3ccccn23)cc1,?,–,–,–,–
S=C(NNc1ccc2ccccc2c1)NC1CCCCC1,–,-89,–,–,?
Cc1cccc(COCC(Cc2ccccc2)N2CCN(C(=O)c3ccc(C(F)(F)F)cc3)CCC2=O)c1 (stereo not drawn),?,-75.9,?,–,?
CCOC(=O)c1c(NC(=O)Cc2ccccc2)sc2c1CC(C)(C)NC2(C)C,?,–,–,–,?
